In PubChem BioAssay:

The molecules below were run against Calmodulin-1 (Homo sapiens) (UniProt P0DP23) (assay: small molecules binding calmodulin-1 with EGTA – biochemical, small-molecule microarray, Cy5-labelled CALM1, profiling panel (AID 1111;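 note: labelled calmodulin applied in Tris saline Tween buffer holding calcium plus EGTA and DTT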)). Settings: Cy5-CALM1 binding fluorescence, higher = more signal.

Row | Structure (SMILES) | composite z-score
1 | COc1cc2c(cc1O)C=[N+](Cc1cccc(OC(F)(F)F)c1)CC2 | -0.579
2 | CCOC(=O)C=Cc1cc([N+](=O)[O-])ccc1O | -0.211
3 | N#Cc1ccc(NN2C(C(O)c3c(F)cccc3Cl)C=CC3C(=O)N(c4ccccc4)C(=O)C32)cc1 (stereo unspecified) | 2.51
4 | O=C1O[C@H](c2ccccc2)[C@H](c2ccccc2)N2[C@H]1[C@@H](C(=O)NC[C@H](O)c1ccccc1)[C@]1(C(=O)Nc3ccccc31)[C@H]2c1ccc(OCCO)cc1 | 0.475
5 | O=C1c2ccccc2[C@](Cc2ccccc2I)(C(=O)NC2CC2)[C@H](c2ccc(CO)cc2)N1C1CCCCC1 | 0.675
6 | CC(C)C[C@@H]1NC(=O)[C@@H]2C[C@H](C(=O)NCCCCCN)[C@H](c3cccc(OCCO)c3)N2C1=O | 1.36
7 | CCCCCN1CC=CC23O[C@@H]4/C=C\CCCOC(=O)C4[C@H]2C(=O)N(C(CO)C(C)C)[C@@H]3C1=O (stereo partly specified) | -0.33
8 | O=C(NCc1ccc(F)cc1)[C@H]1C[C@H]2C(=O)N[C@@H](Cc3ccccc3)C(=O)N2[C@H]1c1ccc(O)cc1 | 0.0755
9 | COCC(=C=CC[C@@H](O)c1ccccc1OCCO)C[C@@H](O)c1cc(Cl)cc(Cl)c1O | 0.362
10 | COCCOC(=O)N1C(=O)[C@@]2(c3cc(C#CC4=CCCCC4)ccc31)[C@H](C(N)=O)[C@H]1C(=O)O[C@H](c3ccccc3)[C@H](c3ccccc3)N1[C@@H]2c1ccc(OCCO)cc1 | -0.822
11 | O=C1OCCC/C=C\[C@H]2OC34C=CCN(Cn5nnc6ccccc65)C(=O)[C@H]3N(CCO)C(=O)[C@@H]4C12 (stereo partly specified) | -0.173
